Test results taken from PubChem BioAssay AID1159580 (chemical genetic matrix, 2015).
Hit rate of the full screen: of about 5,500 compounds, about 2,000 (36%) were called active. About 18% were inconclusive and are not listed. Cut-off read from the data, not from the text of the source: active = normalized growth mostly below about 0.91 (no sharp cut-off); inconclusive = no clear call, values can overlap the other calls; inactive = mostly above about 0.92. This is one part of the list.

Assay: chemical genetic growth profiling, strain panel (AID 1159580);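 note: tested at 20 µM; growth read once vehicle control cultures reached saturation at 30 °C; 1 = growth at the plate median or of vehicle wells; lower values mean less growth of the strain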
Settings: growth OD

Measured: normalized growth

CC(C(=O)O)c1ccc(C(=O)c2cccs2)cc1 (stereo not drawn)
inactive: S. cerevisiae deletion strains, locus YKL009W, strain mrt4, active compounds read low 1.02 | S. cerevisiae deletion strains, locus YKL068W, active compounds read low 1.01 | S. cerevisiae deletion strains, locus YKL085W, strain MDH1 (second series), active compounds read low 0.983 | S. cerevisiae deletion strains, locus YKL085W, strain MDH1, active compounds read low 0.983 | S. cerevisiae deletion strains, locus YKL160W, strain elf1, active compounds read low 0.992 | S. cerevisiae deletion strains, locus YKL190W, strain CNB1, active compounds read low 1 | S. cerevisiae deletion strains, locus YKR001C, strain vps1, active compounds read low 1.01 | S. cerevisiae deletion strains, locus YKR026C, strain gcn3, active compounds read low 0.987 | S. cerevisiae deletion strains, locus YKR091W, strain srl3, active compounds read low 1.01 | S. cerevisiae deletion strains, locus YLL001W, strain dnm1, active compounds read low 0.995 | S. cerevisiae deletion strains, locus YLL026W, active compounds read low 0.99 | S. cerevisiae deletion strains, locus YLL041C, strain sdh2, active compounds read low 0.996 | S. cerevisiae deletion strains, locus YLR027C, strain aat2, active compounds read low 1.01 | S. cerevisiae deletion strains, locus YLR039C, strain RIC1, active compounds read low 1.01 | S. cerevisiae deletion strains, locus YLR058C, strain SHM2, active compounds read low 1.01 | S. cerevisiae deletion strains, locus YLR102C, strain apc9, active compounds read low 1.01 | S. cerevisiae deletion strains, locus YLR113W, strain HOG1, active compounds read low 0.968 | S. cerevisiae deletion strains, locus YLR221C, strain rsa3, active compounds read low 0.991 | S. cerevisiae deletion strains, locus YLR258W, strain gsy2, active compounds read low 1 | S. cerevisiae deletion strains, locus YLR262C, strain YPT6 (second series), active compounds read low 0.951 | S. cerevisiae deletion strains, locus YLR262C, strain YPT6, active compounds read low 1 | S. cerevisiae deletion strains, locus YLR268W, strain sec22, active compounds read low 1.01 | S. cerevisiae deletion strains, locus YLR320W, strain mms22, active compounds read low 1 | S. cerevisiae deletion strains, locus YLR330W, strain CHS5, active compounds read low 0.999 | S. cerevisiae deletion strains, locus YLR342W, strain FKS1 (second series), active compounds read low 1 | S. cerevisiae deletion strains, locus YLR342W, strain FKS1, active compounds read low 1 | S. cerevisiae deletion strains, locus YLR357W, strain rsc2, active compounds read low 0.967 | S. cerevisiae deletion strains, locus YLR370C, strain arc18, active compounds read low 0.998 | S. cerevisiae deletion strains, locus YLR371W, strain rom2, active compounds read low 1.02 | S. cerevisiae deletion strains, locus YLR384C, strain iki3, active compounds read low 1.01 | S. cerevisiae deletion strains, locus YLR418C, strain cdc73, active compounds read low 1.03 | S. cerevisiae deletion strains, locus YML016C, strain PPZ1, active compounds read low 1.01 | S. cerevisiae deletion strains, locus YML032C, strain rad52, active compounds read low 1.02 | S. cerevisiae deletion strains, locus YML120C, strain ndi1, active compounds read low 1 | S. cerevisiae deletion strains, locus YML124C, strain tub3, active compounds read low 1.02 | S. cerevisiae deletion strains, locus YMR058W, strain fet3, active compounds read low 1.02 | S. cerevisiae deletion strains, locus YMR078C, strain ctf18, active compounds read low 1.02 | S. cerevisiae deletion strains, locus YMR125W, strain sto1, active compounds read low 0.976 | S. cerevisiae deletion strains, locus YMR129W, active compounds read low 0.985 | S. cerevisiae deletion strains, locus YMR205C, strain PFK2, active compounds read low 0.965 | S. cerevisiae deletion strains, locus YMR223W, strain ubp8, active compounds read low 1.02 | S. cerevisiae deletion strains, locus YMR231W, strain pep5, active compounds read low 0.991 | S. cerevisiae deletion strains, locus YMR263W, strain SAP30, active compounds read low 1 | S. cerevisiae deletion strains, locus YMR307W, strain GAS1, active compounds read low 0.997 | S. cerevisiae deletion strains, locus YNL067W, strain RPL9B, active compounds read low 1 | S. cerevisiae deletion strains, locus YNL071W, strain lat1, active compounds read low 1 | S. cerevisiae deletion strains, locus YNL153C, strain GIM3, active compounds read low 1 | S. cerevisiae deletion strains, locus YNL183C, strain NPR1, active compounds read low 0.949 | S. cerevisiae deletion strains, locus YNL209W, strain ssb2, active compounds read low 1.01 | S. cerevisiae deletion strains, locus YNL233W, strain BNI4, active compounds read low 1 | S. cerevisiae deletion strains, locus YNL248C, strain rpa49, active compounds read low 1.02 | S. cerevisiae deletion strains, locus YNL250W, strain rad50, active compounds read low 1.01 | S. cerevisiae deletion strains, locus YNL271C, strain bni1, active compounds read low 1.02 | S. cerevisiae deletion strains, locus YNL298W, strain CLA4, active compounds read low 1.02 | S. cerevisiae deletion strains, locus YNL307C, strain MCK1, active compounds read low 1.02 | S. cerevisiae deletion strains, locus YNL322C, strain KRE1 (second series), active compounds read low 0.994 | S. cerevisiae deletion strains, locus YNR049C, strain mso1, active compounds read low 0.998 | S. cerevisiae deletion strains, locus YNR052C, strain pop2, active compounds read low 1.01 | S. cerevisiae deletion strains, locus YOL006C, strain TOP1, active compounds read low 0.978 | S. cerevisiae deletion strains, locus YOL012C, strain htz1 0.883 | S. cerevisiae deletion strains, locus YOL147C, strain pex11, active compounds read low 1.01 | S. cerevisiae deletion strains, locus YOR001W, strain rrp6, active compounds read low 1.01 | S. cerevisiae deletion strains, locus YOR061W, strain CKA2, active compounds read low 1.01 | S. cerevisiae deletion strains, locus YOR069W, strain VPS5, active compounds read low 1 | S. cerevisiae deletion strains, locus YOR070C, strain gyp1, active compounds read low 1 | S. cerevisiae deletion strains, locus YOR080W, strain dia2, active compounds read low 0.988 | S. cerevisiae deletion strains, locus YOR083W, strain WHI5, active compounds read low 1 | S. cerevisiae deletion strains, locus YOR106W, strain vam3, active compounds read low 0.995 | S. cerevisiae deletion strains, locus YOR136W, strain idh2, active compounds read low 1.02 | S. cerevisiae deletion strains, locus YOR144C, strain elg1, active compounds read low 1.02 | S. cerevisiae deletion strains, locus YOR184W, strain ser1, active compounds read low 1.02 | S. cerevisiae deletion strains, locus YOR231W, strain MKK1, active compounds read low 0.993 | S. cerevisiae deletion strains, locus YOR265W, strain rbl2, active compounds read low 0.992 | S. cerevisiae deletion strains, locus YOR270C, strain vph1, active compounds read low 0.997 | S. cerevisiae deletion strains, locus YOR290C, strain snf2, active compounds read low 1.01 | S. cerevisiae deletion strains, locus YOR316C, strain cot1, active compounds read low 1.02 | S. cerevisiae deletion strains, locus YPL051W, strain arl3, active compounds read low 0.989 | S. cerevisiae deletion strains, locus YPL055C, strain LGE1, active compounds read low 1.02 | S. cerevisiae deletion strains, locus YPL078C, strain atp4, active compounds read low 0.983 | S. cerevisiae deletion strains, locus YPL106C, strain sse1, active compounds read low 0.979 | S. cerevisiae deletion strains, locus YPL240C, strain hsp82, active compounds read low 0.992 | S. cerevisiae deletion strains, locus YPL256C, strain CLN2, active compounds read low 1.02 | S. cerevisiae deletion strains, locus YPR119W, strain clb2, active compounds read low 1.01 | S. cerevisiae deletion strains, locus YPR141C, strain kar3, active compounds read low 1.01 | S. cerevisiae deletion strains, locus YPR163C, strain tif3, active compounds read low 1.02 | S. cerevisiae deletion strains, locus YPR167C, strain met16, active compounds read low 1.02 | S. cerevisiae deletion strains, strain wtn01, active compounds read low 1.01 | S. cerevisiae strains, strain wild type, active compounds read low 1
